# Laboratory results published in ChEMBL document CHEMBL3988442, “University of Dundee, Small-Polar-MMV Screening Library” (2021).
# Among all 66,000 compounds or so, about 960 (1.5%) showed an effect of 50% or more. What follows is part of a selection rich in strong results, with near analogues and random picks from the rest.
# System: Trypanosoma brucei
# Assay: Trypanosoma brucei 72 hour study
# Assay type: functional, organism-based
# Set-up: scale not given: in the data most compounds retested in dose-response had high values
SMILES,"Percent Effect (30.3 µM, […]) [%]","Percent Effect (30 µM, 30.03 µM) [%]"
CC(C)C(=O)NC1CC2(CCN(CC(=O)N(C)C)CC2)c2ccccc21.O=C(O)C(F)(F)F (configuration not stated),-88.42,–
CCN1C(=O)CC[C@]12CC[C@@H](NC(=O)c1ccncc1F)CC2.O=C(O)C(F)(F)F,5.821,–
CCn1nnc2c1C(COCC(=O)N(C)C)CN(Cc1ccco1)C2.O=C(O)C(F)(F)F (configuration not stated),-38.68,–
Fc1ccccc1CC1CCN(Cc2cscn2)CC1,–,-2.509
CC(C)CN1CCc2c(CN(C)Cc3ccco3)cncc2C1.Cl.Cl.Cl,-2.843,–
CC(C)CN1CCC(NC(=O)c2ccc(F)cc2Cl)CC1,–,-22.52
CC(C)c1n[nH]c(C2CN(C(=O)CCn3ccccc3=O)CCO2)n1 (configuration not stated),–,52.13
Cc1ccc(Cl)c(CN2CCC(c3nccn3C(C)C)CC2)c1F,–,104.1
CCCC(=O)N(CCCN1CCOCC1)c1nc2c(F)cccc2s1.Cl,24.42,–
CN(C)S(=O)(=O)c1ccc(-c2nc(C#N)c(NC3CCCCC3)o2)o1,–,-26.33
Cl.O=C(c1cc2c(s1)CCCC2)N1CCc2nc(C3CCCN3)ncc2C1 (configuration not stated),6.632,–
CC(=O)N1CCCCC12CCCN(Cc1ccco1)C2.O=C(O)C(F)(F)F (configuration not stated),5.13,–
Cc1n[nH]cc1CNC1(c2ccc(Br)cc2)CC1,-166.2,–
CN(C)c1nc(N)nc(CN2CCCC2c2cccs2)n1 (configuration not stated),–,-6.91
CCCN(CCC)c1ncc(S(=O)(=O)c2ccc(C)cc2)c(N)n1,0.2073,–
COC(=O)CCc1c(C)nc2cc(O)nn2c1C,–,37.13
Cc1ccc(C)c(NC(=O)N2C[C@H](N(C)C)C[C@H]2CO)c1,–,-61.25
COc1ccc(C)cc1CN(Cc1nc(C)c(C)o1)C1CCN(C)C1 (configuration not stated),–,82.74
Cc1cc(N(C)CCN(C)C)n2nc(C)cc2n1,–,-1.745
COCCCN(C)c1cc(C(F)(F)F)nc(-c2cccnc2)n1,–,14.1
COc1ccc(C2CN(c3nc(C)cc(C)n3)CCN2C(C)=O)cc1 (configuration not stated),9.247,–
c1ccc(-c2n[nH]c(CCNc3nnc(C4CCC4)o3)n2)cc1,99.86,–
CO[C@@H]1CCN(c2nnc(C)s2)C[C@@H]1Cc1ccccc1.O=C(O)C(F)(F)F,-5.303,–

SMILES,"Percent Effect (30.3 µM, […]) [%]","Percent Effect (30 µM, 30.03 µM) [%]"
COc1ccc(C(=O)C2CCCN(c3cc(N)ncn3)C2)c(C)c1 (configuration not stated),35.59,–
CCOC(=O)[C@@H]1[C@@H](OC)C(=O)N(C)C12CCN(C(=O)C(CC)CC)CC2,47.28,–
CC(C)Oc1cccc(-c2nc3c([nH]2)CCCNC3=O)c1,–,-40
CC(C)(N)C(=O)N1CCC(c2nccnc2Oc2cccc(F)c2)CC1,6.584,–
CCS(=O)(=O)N1CCCC(Cc2cnccn2)C1 (configuration not stated),-26.51,–
COc1cccc(CN2C[C@H]3CCNCC[C@H]3S2(=O)=O)c1,-73.82,–
CNc1nc(C2CCCN2C(C)=O)nc2c1CN(CCO)CC2.O=CO (configuration not stated),20.17,–
Cn1cc(CN2CCCC(CCc3ccccc3C(F)(F)F)C2)cn1 (configuration not stated),–,-18.52
CC(C)c1nn(C)cc1CNCc1cccnc1N(C)C.Cl,–,-46.74
c1ccc(-c2nc(CCNc3nnc(C4CCC4)o3)no2)cc1,99.59,–
COCC1N(S(=O)(=O)c2cn(C)cn2)[C@H]2CC[C@]1(O)CC2 (some centres not stated),-23.23,–
Cn1nc(CN2CCCN(C3CCCC3)CC2)c2c(Cl)cccc21,100.6,–
CC(=O)N1CCC(N2CCC(c3nc(C)cc(C)n3)C2)CC1.O=CO (configuration not stated),-13.11,–
N#Cc1cn(C2CC2)c(=O)n(Cc2cc(-c3cccs3)on2)c1=O,-130.2,–
C/N=C1/c2cc3cc(OC)ccc3n2CCN1Cc1ccccc1.Cl,–,62.06
Cc1ncc(C(=O)NCCOc2ccccc2F)c(C)n1,–,-71.35
C=C1C(C)(C)[C@H]2CC[C@]1(C(=O)N1CCC(Cn3cc(CO)nn3)CC1)C2,–,-32.31
CN1CC(=O)N(c2ccccc2)CC12CCN(C(=O)c1ccnnc1)C2.O=C(O)C(F)(F)F (configuration not stated),-13.49,–
Cc1cc(C)n(CCCn2cncc2-c2ccc3c(c2)CC(C)N3C)n1.Cl (configuration not stated),83.42,–
Cl.Fc1ccccc1Cn1c(C2CCNCC2)cc2cccnc21,37.09,–
CC(C)Oc1cc(N2C[C@H](C3CC3)[C@@H](N)C2)nc(N)n1,–,88.99
O=C(C1CCOCC1)N1CCO[C@H]2[C@H](OCc3ccncc3)CC[C@@H]21.O=C(O)C(F)(F)F,–,-17.19
O=C(CC1CCCC1)N1C[C@H](OCc2ccncc2)[C@H]2OCCC[C@H]21.O=C(O)C(F)(F)F,–,-16.6

SMILES,"Percent Effect (30.3 µM, […]) [%]","Percent Effect (30 µM, 30.03 µM) [%]"
FC1(F)CCN(Cc2ccccn2)CC12CCN(c1cnccn1)C2.O=C(O)C(F)(F)F.O=C(O)C(F)(F)F.O=C(O)C(F)(F)F (configuration not stated),-80.37,–
Cc1sc2c(C3CCCNC3)nc(Nc3cccc(F)c3)n2c1C.Cl (configuration not stated),100.1,–
CN(C)C(=O)CN1CCc2ncnc(NC3CCC3)c2CC1.O=C(O)C(F)(F)F,-31.13,–
Cc1cnc(N2CCCC3(COCCN(c4nccs4)C3)C2)nc1 (configuration not stated),-22.75,–
COc1ncc(-c2cc(-c3ccn(C)c3)nc(N)c2C#N)cn1,–,-14.16
Cc1cc(CN2CCC(CNS(=O)(=O)c3ccc(C)s3)CC2)c(C)o1,-7.383,–
O=C(O)C(F)(F)F.O=C(O)C(F)(F)F.c1csc(CN2Cc3nc(CN4CCCC4)oc3C2)c1,-24.4,–
O=C(O)C(F)(F)F.O=C([C@H]1CC[C@@H]2[C@@H](CCN2C2CCCCC2)O1)N1CCOCC1,2.517,–
COc1cccc(CN2CCCC2c2c(C)nn(C)c2C)c1 (configuration not stated),–,-36.92
CNc1oc(-c2ccc(S(=O)(=O)N(C)C)o2)nc1C#N,–,-28.85
CCn1cc(-c2cc(-c3cc(CC(=O)O)cs3)nc(N)c2C#N)c(C)n1,–,-31.42
Cc1ccc2c(c1)CN(C(=O)c1cccnc1)C(CN(C)C)CO2.Cl (configuration not stated),-3.741,–
CCCN1C[C@H](NC(=O)c2ccccc2F)[C@@H](c2ccc(OC)cc2)C1,-8.438,–
O=C(c1cnn(-c2ccccc2F)c1)N1CCN(CCO)CC1,–,1.358
CC(C)(C)OC(=O)NCCc1csc(N2CCCC2)n1,–,63.65
CC(C)C[C@H](NC(=O)Cn1ccc2c(Cl)cccc21)C(=O)O,–,-31.2
CC(C)CCN1C2(CCN(Cc3nccs3)C2)c2ccccc2S1(=O)=O.O=C(O)C(F)(F)F (configuration not stated),91.13,–
COc1ccc2c(c1)nc1n2[C@@H](CNC(=O)c2ccccn2)COC1,–,-12.62
Cc1cc2c(=O)n3c(nc2s1)CCN(Cc1[nH]cnc1C)CC3.Cl,-2.938,–
O=C(NCCCn1ccccc1=O)c1cnc(-c2ccsc2)s1,–,22.57
COC1CCN(C(=O)Cc2csc(-c3ncccn3)n2)CC1,–,9.896
CN(C)c1ncc(C(=O)N2C[C@H]3C[C@H](Oc4ccccc4)C[C@H]3C2)cn1,8.214,–
CCOc1ccc(C(=O)N2CCCC(c3nccn3C)C2)cc1OCC (configuration not stated),–,-33.07

SMILES,"Percent Effect (30.3 µM, […]) [%]","Percent Effect (30 µM, 30.03 µM) [%]"
O=C(O)c1ccccc1-c1c(-c2ccccc2)ncn1C[C@H]1CCCN1,–,7.799
Br.Cc1c(NC(=O)CN2CCN(C3CCCC3)C(=O)C2)cnn1C,-20.91,–
CNCCNc1nccc(-c2cn(C)nc2C)n1,-7.529,–
O=C(O)C1CCCN1c1nc(-c2ccc(Cl)c(Cl)c2)cc(C(F)(F)F)n1 (configuration not stated),–,-7.275
CCOC(=O)N1CCc2ccccc2C12CCNCC2.Cl,-45.47,–
CN(Cc1ccco1)Cc1cncc2c1CCN(c1ncccn1)C2.Cl.Cl,–,54.64
O=C(NC1CCCC1)C1Cc2nc(-c3ccsc3)sc2N1CC1CC1 (configuration not stated),33.5,–
CCCc1noc(CS(=O)(=O)c2cccc(OC)c2)n1,58.74,–
O=C1OCCN1CCCN1CCCC1c1ccc(O)cc1 (configuration not stated),-41.53,–
CCn1ccnc1CN1CCCC(CO)(Cc2cccc(Cl)c2)C1 (configuration not stated),–,109.3
COC(=O)Cn1c(=O)nc2n1C(=O)N(c1cccc(Cl)c1)C2,–,-8.775
COc1cc(CN[C@@H]2COC[C@H]2Cc2cc(C)no2)cc(OC)c1.O=C(O)CC(O)(CC(=O)O)C(=O)O,16.22,–
CCN(CC)C1COc2c(cc(Br)c(C)c2Br)C1=O (configuration not stated),52.72,–
Cn1ccc2c(C(=O)N3CCN(C(=O)C4CCCC4)CC3)cccc21,-0.9219,–
COCCN1CCC2(CC1)CCN(Cc1ccccn1)CC2.O=C(O)C(F)(F)F.O=C(O)C(F)(F)F,-12.12,–
O=c1c(CN2CC3CCCN3C[C@@H]2CCO)coc2ccc(Cl)cc12 (some centres not stated),-20.01,–
Cn1cc(CN2CCOC3(CCCN(c4cccc(F)c4)C3)C2)cn1.O=C(O)C(F)(F)F.O=C(O)C(F)(F)F (configuration not stated),-12.05,–
CN1CC(=O)N(c2cccnc2)CC12CCN(C(=O)c1cccn1C)C2.O=C(O)C(F)(F)F.O=C(O)C(F)(F)F (configuration not stated),-4.553,–
Cc1nn(C)c(C)c1CCn1cncc1-c1ccc2c(c1)CC(C)N2C.Cl (configuration not stated),26.67,–
O=C(CCc1ccco1)N1CCCC(n2cccn2)C1 (configuration not stated),12.32,–
COc1cc(C(=O)NCC2(N(C)C)CCN(C)CC2)c2ccccc2n1,-18.58,–
CN(C)C(=O)COC[C@]12COC[C@H]1CN(Cc1ccco1)C2.O=C(O)C(F)(F)F,-53.67,–
O=C(NCCc1ccn(-c2ccc(F)cc2)n1)C1CCCO1 (configuration not stated),99.62,–
